In PubChem BioAssay (NCI) one finds growth data, which are given here for 26 compounds.

Each structure is given as a SMILES string. Compounds without any hit were thinned out: in the full panel of roughly 83,000, 20% have a hit.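 48-hour exposure, single concentration, 96-well plates; percent growth endpoint where 0 means no net growth. Active: below 10.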 A number with no mark means an inactive call. The source made the active and inactive calls.

Among the test systems are T-47D breast; BT-549 breast; MDA-MB-435 melanoma; SW-620 colon; MCF7 breast; HCT-116 colon; HCC-2998 colon; KM12 colon.
Common to all, as to assay: NCI-60 one-dose screen, 48 h (100 = growth as untreated, 0 = no growth, -100 = all killed)
Holding throughout (conditions): 10 µM unless noted

Regarding `O=C(CCN1CCCC1)Nc1ccc2c(NCc3ccc(F)cc3)c3ccccc3nc2c1`, the growth in the test on T-47D breast was -5.76% (active); with BT-549 breast, 18.5%; with MDA-MB-435 melanoma, -53.4% (active); with SW-620 colon it was -31.3% (active); with MCF7 breast, -12.2% (active); with HCT-116 colon, -29.9% (active). Moreover, the growth was -32.5% (active) in the test with HCC-2998 colon and -6.48% (active) in the test with KM12 colon.

Consider `COc1ccc(-c2nc(N/N=C/c3cccc(O)c3)nc(N3CCOCC3)c2C#N)cc1`, for which the growth in the test on T-47D breast is 72%; with BT-549 breast, 84.6%; with MDA-MB-435 melanoma, 97.7%; in the test with SW-620 colon it was 58.9%; in the test on MCF7 breast, 61.7%; in the test with HCT-116 colon, 59.1%. Further, the growth in the test on HCC-2998 colon was 108%; with KM12 colon, 72.2%.

Turning to `Cc1ccc2[nH]c(=O)cc(-n3nncc3COc3ccc(C=O)cc3)c2c1`, the growth was 97.5% with T-47D breast; 90.8% in the test on BT-549 breast; 103% in the test with MDA-MB-435 melanoma; 99.4% in the test with SW-620 colon; 95.6% with MCF7 breast; 108% in the test on HCT-116 colon. The growth in the test with HCC-2998 colon was 109%; in the test on KM12 colon, 106%.

On to `O=C1Nc2c(ccc(Cl)c2Cl)/C1=C/c1ccc(F)cc1`, for which the growth with T-47D breast is 71.2%; in the test with BT-549 breast, 99.8%; in the test with MDA-MB-435 melanoma it was 99.1%; in the test with SW-620 colon, 96.4%; in the test with MCF7 breast, 37.7%; in the test on HCT-116 colon, 84.4%. The growth in the test with HCC-2998 colon was 58.1%; in the test with KM12 colon, 85.2%.

For the compound `C[C@]12CCc3nc(Nc4cccc(O)c4)sc3C1=CC[C@@H]1[C@@H]2CC[C@]2(C)/C(=N\NC(N)=S)CC[C@@H]12`, the growth with T-47D breast is 19.5%; in the test on BT-549 breast it was 7.62% (active); in the test on MDA-MB-435 melanoma it was 5.53% (active); in the test with SW-620 colon, -50% (active); in the test with MCF7 breast, -39.3% (active); in the test with HCT-116 colon, -61.8% (active). The growth with HCC-2998 colon is 65.3%; in the test on KM12 colon, 13.5%.

On to `COc1cc(C2NC(c3cc(OC)c(OC)c(OC)c3)C(C#N)(C#N)C2(C#N)C#N)cc(OC)c1OC` (stereo not drawn), for which the growth was 96.4% with T-47D breast; 101% in the test with BT-549 breast; 101% in the test with MDA-MB-435 melanoma; 95.8% in the test with SW-620 colon; 95.5% with MCF7 breast; 91.1% with HCT-116 colon. Further, the growth with HCC-2998 colon is 98.7%; in the test with KM12 colon it was 99.5%.

For `Nc1ncc(C#Cc2cncc(NC(=O)c3cccc(C(F)(F)F)c3)c2)c2cccnc12`, the growth was 76.3% with T-47D breast; 63.1% with BT-549 breast; 22.9% with MDA-MB-435 melanoma; 49.3% with SW-620 colon; 4.41% (active) in the test with MCF7 breast; 21.8% with HCT-116 colon. Besides, the growth is 47.1% in the test with HCC-2998 colon and 19% in the test on KM12 colon.

In the case of `C=Cc1cc[n+](CCCCCCCCCCCC)cc1`, the growth in the test on T-47D breast was 131%; in the test with BT-549 breast, 116%; with MDA-MB-435 melanoma, 104%; with SW-620 colon it was 100%; in the test on MCF7 breast, 106%; in the test on HCT-116 colon, 97.6%. The growth was 110% in the test with HCC-2998 colon and 104% in the test on KM12 colon.

As for `Cc1ccc(O)c(C(=O)O)c1`, the growth in the test with T-47D breast is 106%; in the test on BT-549 breast it was 111%; in the test with MDA-MB-435 melanoma, 111%; in the test on SW-620 colon, 104%; with MCF7 breast it was 104%; in the test on HCT-116 colon it was 108%. The growth was 110% in the test with HCC-2998 colon and 108% in the test with KM12 colon.

In the case of `Cc1nc2sc(C(=O)Nc3cccc(Br)c3)c(N)c2cc1C(=O)c1ccc(C(F)(F)F)cc1`, the growth in the test on T-47D breast was 95.1%; in the test with BT-549 breast, 95.7%; with MDA-MB-435 melanoma it was 87.9%; in the test with SW-620 colon, 72.2%; in the test on MCF7 breast, 70%; with HCT-116 colon, 56.1%. Besides, the values for the growth with HCC-2998 colon and with KM12 colon were 86.9% and 84.8%, respectively.

For `Clc1ccc(N2N=C(c3cccc(Nc4ccncc4)c3)CC2c2ccc(Br)cc2)cc1` (stereo not drawn), the growth is 48.7% in the test on T-47D breast; 116% in the test on BT-549 breast; -83.1% (active) with MDA-MB-435 melanoma; -68.1% (active) in the test with SW-620 colon; -51.5% (active) in the test on MCF7 breast; 105% with HCT-116 colon. The growth with HCC-2998 colon was -67.7% (active); in the test with KM12 colon it was -51% (active).

On to `CCCCCCNC(=O)Oc1ccc(/C(=C(/CC)Cc2ccccc2)c2ccc(OCCN(CC)CC)cc2)cc1`, for which the growth is 56.1% in the test with T-47D breast; 95.2% with BT-549 breast; 60.9% in the test with MDA-MB-435 melanoma; 23.1% in the test on SW-620 colon; 10.1% in the test with MCF7 breast; 27.2% with HCT-116 colon. The growth in the test with HCC-2998 colon was 59.5%; in the test on KM12 colon it was 51.6%.

With `COc1cccc(CCC(=O)c2cc3c(N)c(C(=O)Nc4ccccc4)sc3nc2C)c1`, the growth is 38.2% in the test on T-47D breast; 44.8% with BT-549 breast; -44.5% (active) in the test on MDA-MB-435 melanoma; 22.2% in the test on SW-620 colon; 10.5% in the test with MCF7 breast; 14.4% in the test on HCT-116 colon. The growth is 45.1% with HCC-2998 colon and 23% with KM12 colon.

`CCOC(=O)c1ccc(Nc2ccnc(SCC(=O)c3ccc(C#N)cc3)n2)cc1`: the growth was 9.84% (active) in the test on T-47D breast; 50.1% in the test on BT-549 breast; 68.4% in the test with MDA-MB-435 melanoma; 89.8% with SW-620 colon; 67% with MCF7 breast; 71.8% in the test with HCT-116 colon. Further, the values for the growth in the test with HCC-2998 colon and with KM12 colon were 103% and 54.5%, respectively.

For `O=C(/C=C/c1ccc[nH]1)c1ccc(-n2ccc(C(F)(F)F)n2)cc1`, the growth in the test on T-47D breast was 94.7%; in the test on BT-549 breast, -45.3% (active); in the test with MDA-MB-435 melanoma it was 99.5%; with SW-620 colon it was 102%; with MCF7 breast, 72.2%; with HCT-116 colon, 87.3%. Moreover, the growth in the test with HCC-2998 colon is 54.7%; with KM12 colon, 1.59% (active).

Take `Fc1ccc(C2CC(c3cccc(Nc4ccncc4)c3)=NN2c2cc(Cl)cc(Cl)c2)cc1` (stereo not drawn): the growth with T-47D breast is 74.6%; in the test on BT-549 breast, 104%; in the test with MDA-MB-435 melanoma, -22.5% (active); with SW-620 colon, -85.2% (active); in the test on MCF7 breast, -25.6% (active); in the test on HCT-116 colon it was 98.8%. In addition, the growth with HCC-2998 colon was 19.1%; with KM12 colon, -35.7% (active).

`COc1ccc(C(=O)c2cc3c(N)c(C(=O)Nc4ccc(Cl)cc4)sc3nc2C)cc1`: the growth is 66.4% with T-47D breast; 79.5% in the test on BT-549 breast; 57.2% in the test with MDA-MB-435 melanoma; 64.3% in the test with SW-620 colon; 61.8% in the test with MCF7 breast; 54.6% with HCT-116 colon. For the same compound, the results for the growth with HCC-2998 colon and in the test on KM12 colon were 91.6% and 70.2%, respectively.

For `COc1ccccc1-c1c(-c2ccc(Cl)cc2)c2cc3c(cc2[nH]c1=O)OCCO3`, the growth is 66% in the test with T-47D breast; 67.7% in the test with BT-549 breast; 65.2% with MDA-MB-435 melanoma; 93.7% with SW-620 colon; 42% in the test with MCF7 breast; 47.7% in the test with HCT-116 colon. In addition, the growth in the test with HCC-2998 colon was 83.7%; in the test with KM12 colon it was 63.8%.

Turning to `Clc1ccc(C2CC(c3cccc(Nc4ccncc4)c3)=NN2c2ccc(Cl)cc2)cc1` (stereo not drawn), the growth was 52.2% in the test on T-47D breast; -80.2% (active) with BT-549 breast; -79% (active) in the test on MDA-MB-435 melanoma; -67.6% (active) with SW-620 colon; -41.1% (active) in the test with MCF7 breast; -73.2% (active) in the test on HCT-116 colon. In addition, the growth was -74% (active) in the test with HCC-2998 colon and -77.3% (active) in the test with KM12 colon.

Regarding `CCOC(=O)c1c(SC)nn(-c2cc(=O)[nH]c3ccc(Br)cc23)c1N`, the growth with T-47D breast is 92.9%; with BT-549 breast, 116%; with MDA-MB-435 melanoma, 107%; with SW-620 colon it was 94.2%; with MCF7 breast it was 93.4%; with HCT-116 colon, 89.5%. Moreover, the figures for the growth in the test with HCC-2998 colon and in the test with KM12 colon were 102% and 99%, respectively.

Regarding `C=CCn1c(SCC(=O)Nc2ccc(C(=O)/C=C/c3cc(OC)c(OC)c(OC)c3)cc2)nnc1-c1cc(OC)c(OC)c(OC)c1`, the growth was 60.7% with T-47D breast; 52.3% in the test with BT-549 breast; 3.79% (active) with MDA-MB-435 melanoma; -9.49% (active) in the test on SW-620 colon; 7.87% (active) with MCF7 breast; -70.9% (active) with HCT-116 colon. The growth in the test with HCC-2998 colon is 20.2%; in the test on KM12 colon, 1.11% (active).

In the case of `C[C@H]1[C@H](C)CC[C@]2(CO)CC[C@]3(C)C(=CC[C@@H]4[C@@]5(C)CCCNC(C)(C)[C@@H]5CC[C@]43C)[C@H]12`, the growth is 1.1% (active) in the test on T-47D breast; -66% (active) with BT-549 breast; -73.9% (active) in the test with MDA-MB-435 melanoma; -69.6% (active) in the test with SW-620 colon; -29.4% (active) with MCF7 breast; -94.7% (active) in the test with HCT-116 colon. Besides, the growth in the test on HCC-2998 colon was -38.7% (active); with KM12 colon, 0.124% (active).

Turning to `COc1cnccc1-c1nc2ccc3[nH]ncc3c2c2c1CCCC2`, the growth in the test with T-47D breast was 68.4%; in the test with BT-549 breast, 43.3%; with MDA-MB-435 melanoma, 13.2%; in the test with SW-620 colon it was 28.1%; in the test with MCF7 breast, 43.5%; with HCT-116 colon, 23.8%. For the same compound, the growth in the test on HCC-2998 colon was 58.4%; with KM12 colon it was 21.4%.

As for `CC1(C)NCCC[C@]2(C)[C@H]3CC=C4[C@@H]5C[C@@](C)(CO)CC[C@]5(C)CC[C@@]4(C)[C@]3(C)CC[C@@H]12`, the growth in the test with T-47D breast is 57.7%; in the test with BT-549 breast, 78.5%; in the test on MDA-MB-435 melanoma, 51.5%; with SW-620 colon it was 74.1%; with MCF7 breast, 40.7%; in the test with HCT-116 colon it was 21%. Further, the results for the growth in the test with HCC-2998 colon and in the test on KM12 colon were 60.5% and 52.8%, respectively.

Consider `COc1ccc(Nn2c(SCC(=O)Nc3nc(-c4ccc(Cl)cc4)cs3)nc(C)c2C)cc1`, for which the growth is 32.9% in the test with T-47D breast; 53.3% with BT-549 breast; 50.4% with MDA-MB-435 melanoma; 75.2% with SW-620 colon; 20.8% with MCF7 breast; 27.8% in the test on HCT-116 colon. In addition, the values for the growth in the test on HCC-2998 colon and in the test with KM12 colon were 54.2% and 43.1%, respectively.

In the case of `O=C(Nc1ccc2cc3ccc(NC(=O)N4CCCCCC4)cc3nc2c1)N1CCCCCC1`, the growth in the test with T-47D breast is -30% (active); in the test with BT-549 breast, -66.6% (active); with MDA-MB-435 melanoma it was -82.4% (active); in the test with SW-620 colon it was -56.3% (active); in the test on MCF7 breast, -45.9% (active); in the test on HCT-116 colon, -53.1% (active). In addition, the growth in the test with HCC-2998 colon is -63.7% (active); in the test with KM12 colon, -65.9% (active).
